{"source": "PubChem BioAssay (NCI)", "note": "Compounds without any hit were thinned out: in the full panel of roughly 83,000, 20% have a hit.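 Single-concentration screen, 48 h exposure, 96-well plates. Endpoint: percent growth. Below 10 = active.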 Activity calls are given as the source filed them.", "data": [{"tested_on": "SF-539 CNS", "assay": "NCI-60 one-dose screen, 48 h (100 = growth as untreated, 0 = no growth, -100 = all killed)", "conditions": "10 µM unless noted", "values": [{"smiles": "CCCCC1COc2cccc3c(SCC(=O)N(C)c4cccc(Cl)c4)cc[n+]1c23", "note": "(stereo unspecified)", "growth": "97.5% (inactive)"}, {"smiles": "COc1ccc(-c2c(N)n[nH]c2-c2ccccc2O)cc1OC", "growth": "86.5% (inactive)"}, {"smiles": "CCOC(=O)c1sc(-c2ccc(OS(=O)(=O)c3ccc(C(C)(C)C)cc3)c(C=O)c2)nc1C", "growth": "45.6% (inactive)"}, {"smiles": "Cc1nc(Nc2ccc(NC(=S)Nc3ccccc3)cc2)nc2nc(Nc3ccc(S(=O)(=O)O)cc3)[nH]c(=O)c12", "growth": "132% (inactive)"}, {"smiles": "COc1ccc(/C=C2\\COc3ccc(O)cc3C2=O)c(OC)c1", "growth": "57.5% (inactive)"}, {"smiles": "COc1ccc(/C(C)=C(\\c2ccc(Cl)cc2)c2ccc(OCCCN(C)C)cc2)cc1F", "growth": "44.9% (inactive)"}, {"smiles": "Cc1nc(Nc2ccc(NC(=S)Nc3ccccc3)cc2)c2ccccc2n1", "growth": "100% (inactive)"}, {"smiles": "C=C1C(=O)O[C@H]2[C@H]1CC/C(COC(=O)/C=C\\C(=O)NCc1ccc(Cn3c(=O)sn(-c4ccc(OC)cc4)c3=O)cc1)=C\\CC[C@@]1(C)O[C@@H]21", "growth": "-99.3% (active)"}, {"smiles": "CN(C)CCn1cc(-c2ccc3c(Nc4ccc(CC(=O)Nc5cccc(F)c5)cc4)ncnc3c2)cn1", "growth": "-94.2% [30 µM] (active)"}, {"smiles": "COc1cc(/C=C/c2nc(Nc3ccc(S(=O)(=O)Nc4cc(C)on4)cc3)c3ccccc3n2)ccc1O", "growth": "61.9% (inactive)"}, {"smiles": "COc1ccc(/C(C)=C(\\c2ccc(Cl)cc2)c2ccc(OCCN3CCCC3)cc2)cc1F", "growth": "3.19% (active)"}, {"smiles": "Cc1nc(Nc2ccc(S(=O)(=O)Nc3cc(C)on3)cc2)c2ccccc2n1", "growth": "97.6% (inactive)"}, {"smiles": "COc1ccc(OC)c(/C=C2\\COc3ccc(O)cc3C2=O)c1", "growth": "90.5% (inactive)"}, {"smiles": "CCN(CC)CCOc1ccc(/C(=C(\\C)c2ccc(F)c(OC)c2)c2ccc(Cl)cc2)cc1", "growth": "-68.3% (active)"}, {"smiles": "O[C@H]1CO[C@H]2[C@@H]1OC[C@@H]2Oc1ccc(Nc2ccnc(Nc3ccc(O[C@H]4CO[C@H]5[C@@H]4OC[C@@H]5O)c(Cl)c3)n2)cc1Cl", "growth": "8.89% (active)"}, {"smiles": "CC(=O)Nc1ccc(-c2cc3c(NCc4ccc(F)cc4)ncnc3s2)cc1", "growth": "56.6% (inactive)"}, {"smiles": "C/C(Cc1ccc(Cl)cc1)=C(/c1ccc(Cl)cc1)c1ccc(OCCN(C)C)cc1", "growth": "66.7% (inactive)"}, {"smiles": "C=C1C(=O)O[C@H]2[C@H]1CC/C(COC(=O)/C=C\\C(=O)NCc1ccc(Cn3c(=O)sn(CCCC)c3=O)cc1)=C\\CC[C@@]1(C)O[C@@H]21", "growth": "-98.9% (active)"}, {"smiles": "Cc1nc(Nc2cccc(NC(=O)Nc3ccc(Cl)cc3)c2)c2ccccc2n1", "growth": "94.6% (inactive)"}, {"smiles": "COc1ccc(/C=C2\\COc3ccc(O)c(O)c3C2=O)c(OC)c1", "growth": "49.5% (inactive)"}, {"smiles": "CCN(CC)CCOc1ccc(/C(=C(\\C)c2ccc(OC)c(F)c2)c2ccc(Cl)cc2)cc1", "growth": "24.5% (inactive)"}, {"smiles": "C=C1C(=O)O[C@H]2[C@H]1CC/C(COC(=O)/C=C\\C(=O)NCc1ccc(Cn3c(=O)sn(-c4ccc(C#N)cc4)c3=O)cc1)=C\\CC[C@@]1(C)O[C@@H]21", "growth": "-99.3% (active)"}, {"smiles": "CN(C)CCN1C(=O)c2cccc3c(-c4ccc(-c5nc6c7ccccc7c7ccccc7c6[nH]5)cc4)ccc(c23)C1=O", "growth": "92.7% (inactive)"}, {"smiles": "c1ccc([P+](CCCc2n(Cc3ccc4ccccc4c3)c3ccccc3[n+]2Cc2ccc3ccccc3c2)(c2ccccc2)c2ccccc2)cc1", "growth": "36.8% (inactive)"}, {"smiles": "CCCCS(=O)(=O)Oc1ccc(-c2nc(C)c(C(=O)OCC)s2)cc1C=O", "growth": "58% (inactive)"}, {"smiles": "CCCCN(Cc1ccc(C(=O)NO)cc1)C(=O)Nc1ccc(OCCCCCCCCCn2cc(CCCCC(=O)N[C@H](C(=O)N3C[C@H](O)C[C@H]3C(=O)NCc3ccc(-c4scnc4C)cc3)C(C)(C)C)nn2)cc1", "growth": "32% (inactive)"}, {"smiles": "COc1ccc(/C(C)=C(\\c2ccc(Cl)cc2)c2ccc(OCCN3CCCCCC3)cc2)cc1F", "growth": "24.5% (inactive)"}, {"smiles": "C=C1C(=O)O[C@H]2[C@H]1CC/C(COC(=O)/C=C\\C(=O)NCc1ccc(Cn3c(=O)sn(-c4ccc(Cl)cc4)c3=O)cc1)=C\\CC[C@@]1(C)O[C@@H]21", "growth": "-100% (active)"}, {"smiles": "O[C@H]1CO[C@H]2[C@@H]1OC[C@@H]2Oc1ccc(Nc2nc(Nc3ccc(F)c(Cl)c3)ncc2F)cc1Cl", "growth": "95% (inactive)"}, {"smiles": "O=C(CCc1nc(-c2cccc(Cl)c2)no1)Nc1ccccn1", "growth": "96.6% (inactive)"}, {"smiles": "COc1ccc(Cn2cnc3cc(C(=O)Nc4cccc5ccccc45)ccc32)c(OC)c1", "growth": "-36.7% [30 µM] (active)"}]}]}
